Results reported in PubChem BioAssay (NCATS).
Records with an inconclusive call do not appear. The source made the active and inactive calls. Calls come from the whole dose curve; as a rule, active = well fitted curve in the direction sought with a large enough effect; inconclusive = small, poorly fitted or top-dose-only effect, or another doubt; inactive = no such curve, though single readings can be large; an effect the other way counts as inactive or inconclusive.

What was measured:
[1] = HEK293 12hr Apoptosis Induction qHTS against the NCATS CANVASS Library (AID 1347361)
Method in brief: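 Cells are seeded, dosed with an 11-point compound series and incubated 12 hours. Caspase-3/7 activity is detected by luminescent DEVD-substrate reagent after 15 minutes at room temperature.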

[2] = target: Luciferin 4-monooxygenase (Photinus pyralis) (UniProt P08659); assay: Firefly luciferase counterscreen qHTS: Assay Interference Panel against the NCATS CANVASS Library (AID 1347363); note: series mostly up to about 57 µM
Chain of Luciferin 4-monooxygenase (Photinus pyralis) (P08659 whole entry, looked up): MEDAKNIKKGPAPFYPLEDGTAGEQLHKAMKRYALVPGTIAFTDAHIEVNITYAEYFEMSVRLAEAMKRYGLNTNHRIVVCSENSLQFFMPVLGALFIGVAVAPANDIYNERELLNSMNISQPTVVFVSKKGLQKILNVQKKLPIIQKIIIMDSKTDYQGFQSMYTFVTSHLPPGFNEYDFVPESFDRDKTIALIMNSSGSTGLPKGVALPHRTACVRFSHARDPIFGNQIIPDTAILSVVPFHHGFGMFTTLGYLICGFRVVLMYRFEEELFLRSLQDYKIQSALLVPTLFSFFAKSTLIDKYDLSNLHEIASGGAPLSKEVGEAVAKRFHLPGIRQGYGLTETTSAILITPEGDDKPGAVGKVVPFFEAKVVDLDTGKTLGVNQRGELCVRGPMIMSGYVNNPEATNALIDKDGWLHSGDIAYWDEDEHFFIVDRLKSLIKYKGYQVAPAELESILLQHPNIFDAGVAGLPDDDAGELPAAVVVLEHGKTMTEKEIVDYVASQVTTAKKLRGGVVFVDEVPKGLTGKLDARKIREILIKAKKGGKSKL
Method in brief: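 Luminescence inhibition readout: compounds (11-point qHTS) sat 15 min at room temperature with substrate mix (0.013 mM luciferin and ATP), then firefly luciferase was added and signal read 5 min later.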

[3] = KB-8-5-11 Cancer Cell Toxicity qHTS against the NCATS CANVASS Library (AID 1347364); note: nearly all actives have a fitted effect of over 75% in size
Method in brief: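 KB-8-5-11 cells (500/well) in DMEM + 10% FBS were exposed to compounds in an 11-point qHTS series for 72 hr at 37C, 5% CO2. Viability was read by CellTiter-Glo luminescence.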

[4] = SDT Cancer Cell Toxicity qHTS against the NCATS CANVASS Library (AID 1347365);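 note: SDT canine glioma cells 500 per well in 1536 well plates; series mostly up to about 46 µM; nearly all actives have a fitted effect of over 60% in size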
Method in brief: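 SDT canine glioma cells (500 cells/well) were exposed to compounds in an 11-point series for 72 hr at 37C, 5% CO2; viability was read as ATP content by CellTiterGlo luminescence.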

[5] = KB-3-1 Cancer Cell Toxicity qHTS against the NCATS CANVASS Library (AID 1347366); note: series mostly up to about 46 µM; nearly all actives have a fitted effect of over 75% in size
Method in brief: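 Luminescence from CellTiter-Glo (10 min, room temperature) measured KB-3-1 viability after 72 hr compound exposure at 37C. Cells were seeded at 500/well and tested in an 11-point series.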

[6] = qHTS for ATAD5 Agonist screened against the NCATS CANVASS Library (AID 1347367);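 note: luciferase reporter driven by ATAD5 which rises upon DNA damage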
Method in brief: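 HEK293T-ATAD5 luc reporter; 2000 cells/well; 5hr settle; cpd 11-pt qHTS; 16hr 37C 5% CO2 dark; viability by CellTiter-Fluor (AFC fluorescence); then luciferase luminescence, 30min RT.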

[7] = G06 Cancer Cell Toxicity qHTS against the NCATS CANVASS Library (AID 1347368); note: series mostly up to about 46 µM; nearly all actives have a fitted effect of over 60% in size
Method in brief: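 G06 dog glioma cells seeded at 500 cells/well were exposed to compounds (11-point qHTS series) for 72 hr at 37C, 5% CO2; viability read as ATP content by CellTiterGlo luminescence.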

[8] = MCF7 Cancer Cell Toxicity qHTS against the NCATS CANVASS Library (AID 1347369)
Method in brief: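 Cells seeded at 500/well, then compound pinned. Plates incubated 72 hr at 37C, 5% CO2. CellTiterGlo added; luminescence read.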

[9] = qHTS for ATAD5 Antagonist screened against the NCATS CANVASS Library (AID 1347370);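 note: HEK293T cells carrying an ATAD5 luciferase reporter co-treated with 10 µM 5-fluorouridine; series mostly up to about 46 µM; nearly all actives have a fitted effect of over 65% in size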
Method in brief: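 HEK293T cells with a stably integrated ATAD5-controlled luciferase reporter were exposed to compounds (11-pt) alongside 10 uM 5-fluorouridine as ATAD5 stabilizer for 16hr at 37C. Viability was read by CellTiter-Fluor fluorescence, then ATAD5 by luminescence.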

[10] = J3T Cancer Cell Toxicity qHTS against the NCATS CANVASS Library (AID 1347371);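 note: J3T is a canine glioma cancer cell line seeded at 500 cells per well; series mostly up to about 46 µM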
Method in brief: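 J3T dog glioma cells (500 cells/well) were exposed to compounds in an 11-point series for 72 hr at 37C, 5% CO2. Cytotoxicity was read as ATP content by CellTiterGlo luminescence.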

[11] = target: Nuclear receptor subfamily 1 group I member 3 (Homo sapiens) (UniProt Q14994); assay: qHTS for Constitutive Androstane Receptor (CAR) Antagonist screened against the NCATS CANVASS Library (AID 1347372);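 note: cells stimulated with 50 nM CITCO agonist so inhibition reflects antagonism; series mostly up to about 46 µM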
Chain of Nuclear receptor subfamily 1 group I member 3 (Homo sapiens) (Q14994 whole entry, looked up): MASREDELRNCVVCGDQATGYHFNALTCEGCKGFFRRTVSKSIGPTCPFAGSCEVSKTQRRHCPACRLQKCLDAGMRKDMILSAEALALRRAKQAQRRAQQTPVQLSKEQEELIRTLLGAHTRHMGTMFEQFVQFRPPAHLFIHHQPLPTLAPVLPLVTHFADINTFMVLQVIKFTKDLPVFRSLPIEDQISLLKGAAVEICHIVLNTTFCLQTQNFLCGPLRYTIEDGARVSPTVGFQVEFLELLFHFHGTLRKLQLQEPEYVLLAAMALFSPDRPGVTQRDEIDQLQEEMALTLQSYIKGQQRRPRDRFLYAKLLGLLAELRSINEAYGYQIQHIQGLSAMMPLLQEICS
Method in brief: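 HepG2-CYP2B6-hCAR double-stable cells plated, 4hr attach; cpd pin-transferred; CITCO 50 nM final; 24hr 37C/5% CO2; CellTiter-Fluor 1hr (fluorescence), then ONE-Glo luminescence.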

[12] = target: Nuclear receptor subfamily 1 group I member 3 (Homo sapiens) (UniProt Q14994); assay: qHTS for Constitutive Androstane Receptor (CAR) Agonist screened against the NCATS CANVASS Library (AID 1347373);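 note: every well also contained 1.5 µM PK11195 alongside the test compound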
Method in brief: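 HepG2 cells stably expressing hCAR and a CYP2B6-2.2kb luciferase reporter were treated for 24hr at 37C with compounds (11-point qHTS) in the presence of 1.5uM PK11195. Reporter activation was read by ONE-Glo luminescence.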

[13] = qHTS for Hypoxia signaling pathway (HIF-1) antagonists against the NCATS CANVASS Library (AID 1347374);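 note: HRE-bla ME-180 cells stimulated with cobalt chloride to stabilize HIF-1alpha; series mostly up to about 38 µM; nearly all actives have a fitted effect of over 60% in size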
Method in brief: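 HRE-bla ME-180 cells (2,000/well, 0.5% dialyzed FBS) were pre-incubated 5 h, then given an 11-point compound series plus CoCl2 (60 uM solution as added) for 17 h at 37C. CCF4 β-lactamase read (ex 405, em 460/530 nm) after 2 h at RT.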

[14] = qHTS for Hypoxia signaling pathway (HIF-1) agonists against the NCATS CANVASS Library (AID 1347375)
Method in brief: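 HRE-bla ME-180 cells (beta-lactamase reporter under hypoxia responsive element) in 0.5% dialyzed FBS medium, 5 h at 37C, then compound 17 h, 11-point qHTS series. CCF4-AM FRET substrate 2 h RT; 460/530 nm emission read.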

[15] = qHTS for H2AX Agonists against the NCATS CANVASS Library (AID 1347378);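 note: phospho-H2AX S139 level in CHO-K1 lysates by TR-FRET emission ratio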
Method in brief: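 CHO-K1, 1000 cells/well, o/n 37C; cpd several conc, 3 hr 37C, 0.76% DMSO; lyse 30 min RT; cryptate anti-pH2AX(S139) + d2 anti-H2AX, 24 hr RT; HTRF 665/620.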

[16] = qHTS for Inflammasome Signaling Inhibitors: IL-1-beta AlphaLISA screen against the NCATS CANVASS Library (AID 1347379);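 note: human THP-1 cells primed with LPS then triggered with ATP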
Method in brief: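 Human THP-1 cells were pretreated 1 hr at 37 °C with compounds (up to 57.5 uM final), then stimulated with LPS (250 ng/mL final) and ATP (1.25 mM final). Secreted IL-1B was read by AlphaLISA after 16 hr.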

[17] = Inflammasome Signaling qHTS Counterscreen: IL-1-beta AlphaLISA counterscreen against the NCATS CANVASS Library (AID 1347381);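 note: cell-free check with purified IL-1β in medium and no THP-1 cells; series mostly up to about 57 µM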
Method in brief: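 To flag interference with the AlphaLISA read-out, a known amount of purified IL-1-beta (4 pg) replaced cell supernatant. Detection used anti-IL-1-beta acceptor beads, biotinylated antibody and streptavidin donor beads at room temperature.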

[18] = Cytotoxicity qHTS for assessment of Hepg2 cells membrane integrity screened against the NCATS CANVASS Library (AID 1347387)
Method in brief: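 HepG2 cells (2000/well) attached overnight at 37C, then received compounds in an 11-point series at 0.59 nM - 46 uM final for 5 hr. LDH release was detected fluorometrically (ex 560/em 590 nm) with CytoTox-ONE reagent after 10 min at room temperature.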

[19] = qHTS for Activators of p53 Stress Response Pathway screened against the NCATS CANVASS Library (AID 1347388)
Method in brief: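 Beta-lactamase reporter driven by p53 response elements in HCT-116 cells, read as the 460 nm/530 nm emission ratio after CCF4 loading, following 16 h of exposure to an 11-point series. Cell viability was measured in the same wells by CellTiter-Glo luminescence.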

[20] = qHTS assay for small molecule disruptors of mitochondrial membrane potential screened against the NCATS CANVASS Library (AID 1347389); note: series mostly up to about 46 µM; nearly all actives have a fitted effect of over 60% in size
Method in brief: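 HepG2 cells (2,000/well) were plated overnight at 37C, exposed to compound for 1 hr at 37C/5% CO2, then loaded with Mito-MPS dye for 30 min. Depolarization was read as a drop in red (590 nm) to green (535 nm) fluorescence ratio.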

[21] = qHTS for activators of Nrf2/ARE signaling pathway screened against the NCATS CANVASS Library (AID 1347391); note: nearly all actives have a fitted effect of over 60% in size
Method in brief: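 ARE-bla HepG2 beta-lactamase reporter cells, 2000 cells/well, were preincubated 5 h, then exposed to compounds (11-point series) for 16 h at 37C. CCF4 fluorescence (ex 405, em 460/530 nm) after 2 h at room temperature.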

[22] = qHTS for activators of dead-cell proteases activity screened against the NCATS CANVASS Library (AID 1347392);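 note: luminescence from protease leaking out of membrane-damaged cells cleaving impermeant substrate; rising signal means more cytotoxicity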
Method in brief: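 Compounds are pin-transferred onto attached HepG2 cells, giving 11 final concentrations. After 5 h at 37C, AAF-aminoluciferin reagent is added and luminescence is recorded at room temperature.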

[23] = Vero-766 cells viability qHTS against the NCATS CANVASS Library: Counterscreen for Zika virus inhibition assay (AID 1347394)
Method in brief: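 Vero 766, no virus; 1000 cells/well; o/n attach; cpd 11-pt; 72 h, 37C, 5% CO2; CTG luminescence; cell-free media wells = 100% inhibition.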

[24] = qHTS for inhibitors of Wild type Zika virus screened against the NCATS CANVASS Library (AID 1347396);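 note: ATP luminescence of surviving cells so rescue from viral cell killing; series mostly up to about 46 µM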
Method in brief: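 Luminescent CellTiter Glo read-out of virus-induced cytotoxicity, 72 h post-infection, in Vero 766 cells. Compounds were tested at 11 concentrations; uninfected, vehicle-treated wells defined 100% inhibition.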

Measured: Potency

O=C(OC1Cc2c(O)cc(O)cc2OC1c1cc(O)c(O)c(O)c1)c1cc(O)c(O)c(O)c1 (centres undefined)
inactive: all assays above
